Records with an inconclusive call do not appear. Where a call stands in place of a potency, no number is given. Unmarked numbers belong to inactive results. Calls of active or inactive are those of the source. Calls follow the shape of the dose curve; as a rule, active = well fitted curve in the direction sought with a large enough effect; inconclusive = small, poorly fitted or top-dose-only effect, or another doubt; inactive = no such curve, though single readings can be large; an effect the other way counts as inactive or inconclusive.
Experiments:
[1] = qHTS for Inhibitors of Plasmodium falciparum (GB4) proliferation (AID 504315); also: nearly all actives have a fitted effect of over 50% in size
Outline: (§1)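 Erythrocytes infected with P. falciparum line (0.3% parasitemia, 2.5% hematocrit final) incubated with compounds 72 h at 37 °C, 5% CO2; SYBR Green lysis buffer added, fluorescence read next day. Normalized to 0.29 uM artemisinin and DMSO.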

[2] = qHTS for Inhibitors of Plasmodium falciparum (7G8) proliferation (AID 504316); also: nearly all actives have a fitted effect of over 65% in size
Outline: as §1

[3] = qHTS for Inhibitors of Plasmodium falciparum (HB3) proliferation (AID 504318); also: nearly all actives have a fitted effect of over 60% in size
Outline: as §1

[4] = qHTS for Inhibitors of Plasmodium falciparum (CP250) proliferation (AID 504320)
Outline: as §1

[5] = qHTS for Inhibitors of Plasmodium falciparum (DD2) proliferation (AID 504314)
Outline: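 Quantitative HTS growth inhibition: SYBR Green I binding to parasite DNA after 72 h drug exposure of infected erythrocytes (0.3% parasitemia, 2.5% hematocrit). Signals normalized per plate to inhibitor and vehicle wells.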
Potency is read from the fitted curve at half-maximal effect.

Q: With C=CCN1C=C2C(=O)C(C)(OC(=O)c3cccs3)C(=O)C=C2C=C1CCCC(=O)OC (stereo not drawn) as the compound, how does the Potency [1] read?
A: Its Potency is “inactive”.

Q: And the Potency [2]?
A: Its Potency is “inactive”.

Q: What about the Potency [3] of the same compound?
A: The Potency was “inactive”.

Q: And the Potency [4]?
A: Its Potency is “inactive”.

Q: For COC(=O)C1=C(C(=O)OC)[C@@H]2Nc3ccccc3[C@@]23C[C@@H](C(=O)OC)N(S(=O)(=O)c2ccc(OC)cc2)C3=N1, which Potency [5] is on record?
A: Its Potency is “inactive”.

Q: And the Potency [4]?
A: The Potency was “inactive”.

Q: What does the source list for COC(=O)C1=C(C(=O)OC)[C@@H]2N(Cc3ccccc3)c3ccccc3[C@@]23C[C@@H](C(=O)OC)N(C(=O)c2ccc(Br)cc2)C3=N1?
A: Potency [5]: inactive; Potency [4]: inactive

Q: With CC#CCN1c2ccccc2[C@]23C[C@@H](C(=O)OC)N(S(=O)(=O)c4c(C)noc4C)C2=NC(C(=O)OC)=C(C(=O)OC)[C@H]13 as the compound, how does the Potency [5] read?
A: The Potency was “inactive”.

Q: And the Potency [4]?
A: The Potency was “inactive”.

Q: For COC(=O)N1C2=C(c3ccccc3[C@@H]1CC(=O)Nc1ccc(Br)cc1)[C@@H]1C(=O)N(c3ccccc3)C(=O)[C@@H]1[C@H](C)C2, which Potency [5] is on record?
A: Its Potency is “inactive”.

Q: And the Potency [4]?
A: The Potency was “inactive”.

Q: Which Potency [1] does the source give for COC(=O)C1=C(C)N(CCc2cc(OC)c(OC)c(OC)c2)C(=O)N[C@H]1c1ccccc1 here?
A: The Potency was “inactive”.

Q: Which Potency [5] does the source give for COC(=O)C1=C(C(=O)OC)[C@@H]2N(Cc3ccccc3)c3ccccc3[C@@]23C[C@@H](C(=O)OC)N(C(=O)CC(C)C)C3=N1 here?
A: Its Potency is “inactive”.

Q: What about the Potency [4] of the same compound?
A: Its Potency is “inactive”.

Q: For CCOC(=O)CCCNC(=O)N1CCc2nc(-c3ccc(OC)cc3C)c3c(c2C1)CO[C@@H](c1ccccc1)C3, which Potency [5] is on record?
A: Its Potency is “inactive”.

Q: And the Potency [4]?
A: Its Potency is “inactive”.

Q: With COC(=O)C1=C(C(=O)OC)[C@@H]2N(Cc3ccccc3)c3ccccc3[C@@]23C[C@@H](C(=O)OC)N(S(=O)(=O)c2ccc(Br)cc2)C3=N1 as the compound, how does the Potency [1] read?
A: Its Potency is 1350 nM (active).

Q: What about the Potency [2] of the same compound?
A: Its Potency is 1510 nM (active).

Q: What about the Potency [3] of the same compound?
A: Its Potency is 1690 nM (active).

Q: And the Potency [4]?
A: Its Potency is 1690 nM (active).

Q: Which results are given for COC(=O)CCC(=O)OC1(C)C(=O)C=C2C=C(C3CC3)N(c3cccc(C#N)c3)C=C2C1=O (stereo not drawn)?
A: Potency [5]: inactive; Potency [4]: inactive

Q: Which Potency [5] does the source give for C[C@H]1CC[C@H]2C(=O)N(Cc3ccccc3)C[C@H](O)CN2[C@H]1c1cccc(Br)c1 here?
A: The Potency was “inactive”.

Q: And the Potency [4]?
A: Its Potency is “inactive”.

Q: With C=CCN1c2ccccc2[C@]23C[C@@H](C(=O)OC)N(C(=O)c4ccc(Br)cc4)C2=NC(C(=O)OC)=C(C(=O)OC)[C@H]13 as the compound, how does the Potency [5] read?
A: Its Potency is “inactive”.

Q: And the Potency [4]?
A: Its Potency is “inactive”.

Q: Which Potency [5] does the source give for CC#CCN1c2ccccc2[C@]23C[C@@H](C(=O)OC)N(S(=O)(=O)c4ccc([N+](=O)[O-])cc4)C2=NC(C(=O)OC)=C(C(=O)OC)[C@H]13 here?
A: Its Potency is “inactive”.

Q: And the Potency [4]?
A: The Potency was “inactive”.

Q: Which results are given for COC(=O)C1=C(C(=O)OC)[C@@H]2N(C)c3ccc(OC)cc3[C@@]23C[C@@H](C(=O)OC)N(C(=O)CC(C)C)C3=N1?
A: Potency [5]: inactive; Potency [4]: inactive

Q: With COC(=O)C1=C(C(=O)OC)[C@@H]2N(C)c3ccc(OC)cc3[C@@]23C[C@@H](C(=O)OC)N(S(=O)(=O)c2ccc(C(F)(F)F)cc2)C3=N1 as the compound, how does the Potency [5] read?
A: The Potency was “inactive”.

Q: And the Potency [4]?
A: Its Potency is “inactive”.

Q: Which results are given for C=CCNC(=O)N1C2=NC(C(=O)OC)=C(C(=O)OC)[C@@H]3N(Cc4ccccc4)c4ccccc4[C@]23C[C@H]1C(=O)OC?
A: Potency [1]: 1900 nM (active); Potency [2]: 1510 nM (active); Potency [3]: 3160 nM (active)

Q: What does the source list for C[C@@H]1CC[C@H]2C(=O)N(Cc3cccc([N+](=O)[O-])c3)C[C@H](O)CN2[C@@H]1c1ccc(Br)cc1?
A: Potency [1]: inactive; Potency [2]: inactive; Potency [4]: inactive

Q: Which results are given for COC(=O)C1=C(C(=O)OC)[C@@H]2N(C)c3ccc(OC)cc3[C@@]23C[C@@H](C(=O)OC)N(S(=O)(=O)c2ccc(C)cc2)C3=N1?
A: Potency [5]: inactive; Potency [4]: inactive

Q: With CC#CCN1c2ccccc2[C@]23C[C@@H](C(=O)OC)N(C(C)=O)C2=NC(C(=O)OC)=C(C(=O)OC)[C@H]13 as the compound, how does the Potency [5] read?
A: The Potency was “inactive”.

Q: And the Potency [4]?
A: Its Potency is “inactive”.

Q: With COC(=O)C1=C(C(=O)OC)[C@@H]2Nc3ccccc3[C@@]23C[C@@H](C(=O)OC)N(S(=O)(=O)c2ccc(C(F)(F)F)cc2)C3=N1 as the compound, how does the Potency [5] read?
A: The Potency was “inactive”.

Q: And the Potency [4]?
A: The Potency was “inactive”.

Q: For COC(=O)C1=C(C(=O)OC)[C@@H]2N(C)c3ccccc3[C@@]23C[C@@H](CO)N(C(=O)c2cc(C)oc2C)C3=N1, which Potency [5] is on record?
A: Its Potency is “inactive”.

Q: And the Potency [4]?
A: Its Potency is “inactive”.

Q: For COc1ccc([C@]23Cc4cc(OC)c(OC)cc4[C@H](O2)c2c(c4ccccc4oc2=O)O3)cc1, which Potency [1] is on record?
A: Its Potency is “inactive”.

Q: For COc1ccc(CN2C=C3C(=O)C(C)(OC(=O)CCc4ccccc4)C(=O)C=C3C=C2c2ccc(C#N)cc2)cc1 (stereo not drawn), which Potency [1] is on record?
A: Its Potency is “inactive”.

Q: With COC(=O)C1=C(C)N(Cc2ccccc2)C(=NCCc2cccnc2)NC1c1ccc(Br)cc1 (stereo not drawn) as the compound, how does the Potency [5] read?
A: The Potency was 1500 nM (active).

Q: What about the Potency [4] of the same compound?
A: The Potency was 1900 nM (active).

Q: Which results are given for CC#CCN1c2ccccc2[C@]23C[C@@H](C(=O)OC)N(S(=O)(=O)c4ccc(C#N)cc4)C2=NC(C(=O)OC)=C(C(=O)OC)[C@H]13?
A: Potency [5]: inactive; Potency [4]: inactive

Q: What does the source list for C#CCCOC(=O)N1C2=NC(C(=O)OC)=C(C(=O)OC)[C@@H]3N(Cc4ccccc4)c4ccccc4[C@]23C[C@H]1C(=O)OC?
A: Potency [5]: inactive; Potency [4]: inactive

Q: What does the source list for CCCCS(=O)(=O)N1C2=NC(C(=O)OC)=C(C(=O)OC)[C@@H]3N(C)c4ccc(OC)cc4[C@]23C[C@H]1C(=O)OC?
A: Potency [5]: inactive; Potency [4]: inactive

Q: What does the source list for COC(=O)C1=C(C(=O)OC)[C@@H]2Nc3ccccc3[C@@]23C[C@@H](C(=O)OC)N(C(=O)c2cccs2)C3=N1?
A: Potency [1]: inactive; Potency [2]: inactive; Potency [4]: inactive

Q: For COC(=O)C1=C(C(=O)OC)[C@@H]2N(Cc3ccccc3)c3ccccc3[C@@]23C[C@@H](C(=O)OC)N(S(=O)(=O)c2ccc(C)cc2)C3=N1, which Potency [1] is on record?
A: Its Potency is 1690 nM (active).

Q: And the Potency [2]?
A: The Potency was 1690 nM (active).

Q: What about the Potency [3] of the same compound?
A: Its Potency is 1510 nM (active).

Q: Which results are given for CC1COc2ccccc2C1=O (stereo not drawn)?
A: Potency [1]: 1900 nM (active); Potency [2]: 1690 nM (active); Potency [3]: 1900 nM (active)

Q: Which Potency [1] does the source give for CCOC(=O)CN1C(=O)N[C@@H](c2cccc(C(F)(F)F)c2)C(C(=O)OC)=C1C here?
A: Its Potency is “inactive”.

Q: What about the Potency [2] of the same compound?
A: The Potency was “inactive”.

Q: And the Potency [4]?
A: The Potency was “inactive”.

Q: Which Potency [5] does the source give for CC1(OC(=O)CCc2ccccc2)C(=O)C=C2C=C(c3ccc(C#N)cc3)N(CCc3c[nH]c4ccccc34)C=C2C1=O (stereo not drawn) here?
A: Its Potency is “inactive”.

Q: And the Potency [4]?
A: Its Potency is “inactive”.

Q: Which Potency [1] does the source give for CCOC(=O)CN1C(=O)N(CC)C(C)=C(C(=O)OC)[C@@H]1c1ccccc1 here?
A: Its Potency is “inactive”.

Q: What about the Potency [2] of the same compound?
A: Its Potency is “inactive”.
